{"source": "the supplement of paper PMC12282887", "test_system": "E. coli BW25113 micFp lux reporter", "assay": "promoter activity interaction Z-score (Lux/OD deviation from empty-vector control); higher = stronger promoter induction by the compound", "description": "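E. coli BW25113 (wild type or ΔmarA/ΔsoxS/Δrob) carrying pTU175 luxCDABE promoter reporters was grown in LB in 384-well plates at 37°C with each of 94 compounds at 4 two-fold concentrations, in biological duplicates. Luminescence and OD600 were read every 30 min for 12 h and integrated as AUC over 8 h (0-8 h WT, 1-9 h mutants). Lux AUC was divided by OD AUC; the interaction score is the residual of a Huber robust fit of each promoter against the empty-vector control, then Z-transformed per promoter.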", "note": "± gives the standard deviation of the averaged measurements.", "data": [{"smiles": "Cc1c(N)nc([C@H](CC(N)=O)NC[C@H](N)C(N)=O)nc1C(=O)N[C@H](C(=O)N[C@H](C)[C@@H](O)[C@H](C)C(=O)N[C@H](C(=O)NCCc1nc(-c2nc(C(=O)NCCC[S+](C)C)cs2)cs1)[C@@H](C)O)[C@@H](OC1OC(CO)C(O)C(O)C1OC1OC(CO)C(O)C(OC(N)=O)C1O)c1cnc[nH]1", "note": "(stereo partly drawn) [Bleomycin]", "values": [{"measurement": "promoter activity interaction Z-score", "setting": "0.038 µg/ml, genetic background: wild type", "value": "-0.542 ± 0.065"}, {"measurement": "promoter activity interaction Z-score", "setting": "0.038 µg/ml, genetic background: ΔmarA", "value": "-0.018 ± 0.18"}, {"measurement": "promoter activity interaction Z-score", "setting": "0.038 µg/ml, genetic background: Δrob", "value": "-0.0145 ± 0.17"}, {"measurement": "promoter activity interaction Z-score", "setting": "0.038 µg/ml, genetic background: ΔsoxS", "value": "-0.239 ± 0.3"}, {"measurement": "promoter activity interaction Z-score", "setting": "0.076 µg/ml, genetic background: wild type", "value": "-0.384 ± 0.099"}, {"measurement": "promoter activity interaction Z-score", "setting": "0.076 µg/ml, genetic background: ΔmarA", "value": "-0.0986 ± 0.079"}, {"measurement": "promoter activity interaction Z-score", "setting": "0.076 µg/ml, genetic background: Δrob", "value": "-0.0358 ± 0.11"}, {"measurement": "promoter activity interaction Z-score", "setting": "0.076 µg/ml, genetic background: ΔsoxS", "value": "-0.0314 ± 0.21"}, {"measurement": "promoter activity interaction Z-score", "setting": "0.15 µg/ml, genetic background: wild type", "value": "-0.758 ± 0.17"}, {"measurement": "promoter activity interaction Z-score", "setting": "0.15 µg/ml, genetic background: ΔmarA", "value": "0.0263 ± 0.051"}, {"measurement": "promoter activity interaction Z-score", "setting": "0.15 µg/ml, genetic background: Δrob", "value": "0.317 ± 0.023"}, {"measurement": "promoter activity interaction Z-score", "setting": "0.15 µg/ml, genetic background: ΔsoxS", "value": "-0.34 ± 0.014"}, {"measurement": "promoter activity interaction Z-score", "setting": "0.3 µg/ml, genetic background: wild type", "value": "-0.844 ± 0.18"}, {"measurement": "promoter activity interaction Z-score", "setting": "0.3 µg/ml, genetic background: ΔmarA", "value": -0.0349}, {"measurement": "promoter activity interaction Z-score", "setting": "0.3 µg/ml, genetic background: Δrob", "value": "-0.227 ± 0.59"}, {"measurement": "promoter activity interaction Z-score", "setting": "0.3 µg/ml, genetic background: ΔsoxS", "value": -1.55}]}, {"smiles": "CC(=O)N[C@H]1[C@@H](O[C@@H]2O[C@H](CC(O)[C@H]3O[C@@H](n4ccc(=O)[nH]c4=O)[C@H](O)[C@@H]3O)[C@H](O)[C@H](O)[C@H]2NC(=O)/C=C/CC(C)C)O[C@H](CO)[C@@H](N)[C@@H]1O", "note": "(stereo partly drawn) [Tunicamycin]", "values": [{"measurement": "promoter activity interaction Z-score", "setting": "2.6 µg/ml, genetic background: wild type", "value": "0.395 ± 0.012"}, {"measurement": "promoter activity interaction Z-score", "setting": "2.6 µg/ml, genetic background: ΔmarA", "value": "0.0327 ± 0.17"}, {"measurement": "promoter activity interaction Z-score", "setting": "2.6 µg/ml, genetic background: Δrob", "value": "0.0339 ± 0.11"}, {"measurement": "promoter activity interaction Z-score", "setting": "2.6 µg/ml, genetic background: ΔsoxS", "value": "0.164 ± 0.031"}, {"measurement": "promoter activity interaction Z-score", "setting": "5.3 µg/ml, genetic background: wild type", "value": "0.157 ± 0.33"}, {"measurement": "promoter activity interaction Z-score", "setting": "5.3 µg/ml, genetic background: ΔmarA", "value": "-0.0548 ± 0.095"}, {"measurement": "promoter activity interaction Z-score", "setting": "5.3 µg/ml, genetic background: Δrob", "value": "0.115 ± 0.13"}, {"measurement": "promoter activity interaction Z-score", "setting": "5.3 µg/ml, genetic background: ΔsoxS", "value": "-0.136 ± 0.086"}, {"measurement": "promoter activity interaction Z-score", "setting": "10.6 µg/ml, genetic background: wild type", "value": "-0.104 ± 0.25"}, {"measurement": "promoter activity interaction Z-score", "setting": "10.6 µg/ml, genetic background: ΔmarA", "value": "0.0656 ± 0.17"}, {"measurement": "promoter activity interaction Z-score", "setting": "10.6 µg/ml, genetic background: Δrob", "value": "0.0163 ± 0.13"}, {"measurement": "promoter activity interaction Z-score", "setting": "10.6 µg/ml, genetic background: ΔsoxS", "value": "-0.276 ± 0.12"}, {"measurement": "promoter activity interaction Z-score", "setting": "21.1 µg/ml, genetic background: wild type", "value": "-0.663 ± 0.012"}, {"measurement": "promoter activity interaction Z-score", "setting": "21.1 µg/ml, genetic background: ΔmarA", "value": "-0.0908 ± 0.024"}, {"measurement": "promoter activity interaction Z-score", "setting": "21.1 µg/ml, genetic background: Δrob", "value": "-0.359 ± 0.073"}, {"measurement": "promoter activity interaction Z-score", "setting": "21.1 µg/ml, genetic background: ΔsoxS", "value": "-0.569 ± 0.028"}]}, {"smiles": "NCCc1c[nH]c2ccc(O)cc12", "note": "[Serotonine]", "values": [{"measurement": "promoter activity interaction Z-score", "setting": "13.3 µg/ml, genetic background: wild type", "value": "-0.241 ± 0.065"}, {"measurement": "promoter activity interaction Z-score", "setting": "13.3 µg/ml, genetic background: ΔmarA", "value": "-0.0379 ± 0.032"}, {"measurement": "promoter activity interaction Z-score", "setting": "13.3 µg/ml, genetic background: Δrob", "value": "-0.00374 ± 0.19"}, {"measurement": "promoter activity interaction Z-score", "setting": "13.3 µg/ml, genetic background: ΔsoxS", "value": "-0.156 ± 0.27"}, {"measurement": "promoter activity interaction Z-score", "setting": "26.6 µg/ml, genetic background: wild type", "value": "0.00853 ± 0.19"}, {"measurement": "promoter activity interaction Z-score", "setting": "26.6 µg/ml, genetic background: ΔmarA", "value": "0.0453 ± 0.21"}, {"measurement": "promoter activity interaction Z-score", "setting": "26.6 µg/ml, genetic background: Δrob", "value": "0.0253 ± 0.12"}, {"measurement": "promoter activity interaction Z-score", "setting": "26.6 µg/ml, genetic background: ΔsoxS", "value": "-0.0552 ± 0.27"}, {"measurement": "promoter activity interaction Z-score", "setting": "53.2 µg/ml, genetic background: wild type", "value": "-0.712 ± 0.14"}, {"measurement": "promoter activity interaction Z-score", "setting": "53.2 µg/ml, genetic background: ΔmarA", "value": "0.105 ± 0.08"}, {"measurement": "promoter activity interaction Z-score", "setting": "53.2 µg/ml, genetic background: Δrob", "value": "-0.0954 ± 0.018"}, {"measurement": "promoter activity interaction Z-score", "setting": "53.2 µg/ml, genetic background: ΔsoxS", "value": "-0.396 ± 0.062"}, {"measurement": "promoter activity interaction Z-score", "setting": "106.3 µg/ml, genetic background: wild type", "value": "-0.289 ± 0.23"}, {"measurement": "promoter activity interaction Z-score", "setting": "106.3 µg/ml, genetic background: ΔmarA", "value": "0.0717 ± 0.036"}, {"measurement": "promoter activity interaction Z-score", "setting": "106.3 µg/ml, genetic background: Δrob", "value": "-0.13 ± 0.074"}, {"measurement": "promoter activity interaction Z-score", "setting": "106.3 µg/ml, genetic background: ΔsoxS", "value": "-0.339 ± 0.011"}]}]}
